# ChEMBL document CHEMBL3988442, “University of Dundee, Small-Polar-MMV Screening Library” (2021)
# About 13,000 (27%) of roughly 48,000 compounds showed an effect of 50% or more. Some of the results follow.
# Test system: Wolbachia pipientis
# Assay: Anti-Wolbachia Cell-Based Screen
# Format: functional
# Design: scale not given: in the data most compounds retested in dose-response had high values
# Conditions: 5 µM
row,Compound,Percent Effect [%]
1,COc1cccc([C@H]2CN(C(=O)c3noc4c3CCCC4)C[C@@H]2N)c1,-1.914
2,COc1cc2c(cc1OC)C(=O)C(Sc1nnc(C)o1)C2 (configuration not stated),89.14
3,COc1cc(C2CC(=O)c3c(O)cc(O)cc3O2)ccc1O (configuration not stated),4.847
4,Cc1cc(NC(=O)c2ccc(C)c(F)c2)[nH]n1,2.098
5,Cc1cnn(C2CN(CC(O)Cn3cccn3)C2)c1 (configuration not stated),-31.52
6,CC(C)CN1C[C@@H]2CN(S(=O)(=O)c3cccs3)C[C@@H]2C1=O,-12.36
7,Cc1nc(C)n(CC2CCCN(c3ncnc4ccsc34)C2)n1 (configuration not stated),-4.048
8,O=C(NCC(F)(F)C(F)F)c1ccncc1,-18.96
9,O=C1NC2(CCN(CCc3ccccc3)CC2)CC1c1ccccc1 (configuration not stated),-3.919
10,N#Cc1ccc(CNC(=O)NCCNC(=O)C2CCCC2)c(F)c1,4.725
11,COc1cccc(Cl)c1-c1cc(CN)ccc1F,-5.951
12,O=C(Cn1nc(-c2cccs2)ccc1=O)N1CCCCCC1,16.15
13,CCCC1(CO)CCCN(c2ncccc2F)C1 (configuration not stated),-3.484
14,O=C(NCCc1cccs1)NCC(O)c1cccc(F)c1 (configuration not stated),94.53
15,CSCC(C)(O)CNc1ncccc1C(F)(F)F (configuration not stated),8.156
16,CN(C)CCN1CCCC12CCN(C(=O)c1ccoc1)CC2.O=C(O)C(F)(F)F.O=C(O)C(F)(F)F,109.3
17,Cc1ccn(CCNc2ncnc3c2CCN(c2cnccn2)CC3)n1,7.115
18,Cn1ccnc1CN1CCN(Cc2noc(-c3ccccc3)n2)CC1,-3.916
19,Cc1nnsc1CN(C)C(=O)CN1CC2(CCNCC2)OC1=O,-6.607
20,O=C(O)C(F)(F)F.O=C(c1ccco1)N1CCO[C@@H]2CN(Cc3nccs3)CC[C@@H]2C1,104
21,COCCOCC(=O)N1C[C@H]2CC[C@@H]1CN(C1Cc3ccccc3C1)C2,11.56
22,CN(C)c1ncc(CNS(=O)(=O)c2cc(F)ccc2Cl)n1C,-4.152
23,CC(=O)N1CC(C)CN(C(=O)c2cnccn2)c2ccccc21 (configuration not stated),97.68
24,CC[C@@]1(O)CCN(c2ncc(Cl)cc2F)C[C@H]1O,-11.81
25,CC(C)N1CCC(C(=O)N2CCN(c3cccc(C(=O)O)c3)CC2)CC1,106.6
26,CN(C)CCN1C[C@@H]2CN(S(=O)(=O)c3cccs3)C[C@@H]2C1=O.O=C(O)C(F)(F)F,-17.1

row,Compound,Percent Effect [%]
1,Cc1cc(Cl)c2c(c1)C1(NC(=O)c3cccnc3N1)C(=O)N2 (configuration not stated),-1.916
2,CCn1nnc2c1C(COC)CN(Cc1cccs1)C2.O=C(O)C(F)(F)F (configuration not stated),-4.503
3,CN1CCOC[C@H]1c1nc(-c2ccccc2)c[nH]1,1.409
4,Cc1nccn1C1CCCN(C(=O)Cc2cn3ccccc3n2)C1 (configuration not stated),129.5
5,COc1ccc(S(=O)(=O)N2CCOC[C@H](Oc3cnccn3)C2)cc1,-5.156
6,CCN1Cc2ccccc2CC2(CCN(CC3CCC3)CC2)C1=O,112.5
7,OC[C@@H]1CCCN1Cc1cn(C2CCN(C3CCCC3)CC2)nn1,-5.2
8,O=C(C1=CCCC1)N1C[C@@H]2COC[C@]2(COc2ncccc2F)C1.O=C(O)C(F)(F)F,91.91
9,COc1ccc(-n2ccnc2-c2cnc(N(C)C)nc2)cc1OC,-6.365
10,CN(C)CC(=O)N1CCC2(CCN(Cc3ccccn3)C2=O)C1 (configuration not stated),-12.92
11,Cc1nc(CCN(C)C(=O)C2COc3ccccc3C2)no1 (configuration not stated),-0.4164
12,COCc1ncn(Cc2nc(-c3ccc(OC)cc3F)oc2C)n1,-0.9498
13,CN(CCS(=O)(=O)c1cc(Cl)ccc1Cl)CC(=O)Nc1ccc(F)cc1,-4.797
14,O=C(c1cnc(NCCC2CCCO2)c(Cl)c1)N1CCOCC1 (configuration not stated),-6.598
15,Cc1ccc2c(c1)c(CNC(C)Cn1nc(C)cc1C)nn2C (configuration not stated),8.057
16,CCN1CCOCC2(CCCN(C(=O)c3ccccc3F)C2)C1.O=C(O)C(F)(F)F (configuration not stated),106.1
17,CCCNc1ncc(CN2CCC3(CC2)CNC(=O)C3)cn1,-5.134
18,COC(=O)CNC(=O)C1(N(C)Cc2ccccc2)Cc2ccccc2C1,-5.057
19,Cc1cnc(CN2CCCC(c3cc(C(N)=O)[nH]n3)C2)cn1 (configuration not stated),0.6166
20,Cc1csc(C(=O)NCCN2CCC(c3cccs3)CC2)c1,131.4
21,O=C(Nc1ccnc2ccnn12)c1ccc(NC2CC2)nc1,-6.003
22,CC(C)C(=O)NCc1ccnc(Oc2ccc(F)cc2)c1,-7.223
23,O=C(C[C@H]1[C@H]2CN(C(=O)CO)C[C@@H]12)Nc1cccnc1,10.82
24,O=C(CC1CC1)N[C@@H]1CN(C(=O)c2ccsc2)C[C@@H]2CCCO[C@@H]21,100.4
25,CNc1cnc(CC2COCCN(Cc3cccc(C)n3)C2)cn1 (configuration not stated),107
26,Cc1ccc(CC2CCCN(S(C)(=O)=O)C2)nc1 (configuration not stated),114.6

row,Compound,Percent Effect [%]
1,CCc1cc(N[C@@H](CO)C(N)=O)n2nc(C)c(C)c2n1,2.16
2,Cc1cnn(C2CCCN(C(=O)CCCn3ccnc3C)C2)c1 (configuration not stated),111.3
3,CN(Cc1nnc(C2CC2)o1)CC1CCCN1c1cccnn1 (configuration not stated),15.59
4,Cc1ccc(-c2nccn2-c2ccc(OC3CCN(C)CC3)cc2)o1,109.9
5,Cc1nc(C)n(CC2CCCN2Cc2nc(N)c3ccccc3n2)n1 (configuration not stated),4.973
6,CC(=O)NCC(=O)N1CCC(c2cncc(Oc3cccnc3)n2)CC1,94.92
7,COc1ccc2[nH]c3c(c2c1)CN(c1cc(NCCO)nc(N)n1)CC3,97.63
8,O=C(Nc1ccc(Cl)cn1)C1CCN(CCc2ccccn2)CC1,5.331
9,CCC(=O)N1CCC(NC2CCSCC2)C1 (configuration not stated),-15.97
10,O=C(CCO)N1CCC2(CCc3ccc(-c4ccoc4)cc32)CC1,-1.453
11,Clc1ccc2oc(C3CCN(Cc4cccnc4)CC3)nc2c1,-21.47
12,NC(=O)Cn1cc(NC(=O)NCCN2CCc3ccccc3C2)cn1,93.55
13,COc1cc2cc(C(=O)O)n(C)c2cc1OC,-4.689
14,CCCc1cc(CNC(=O)Cc2cc(C)no2)on1,0.033
15,O=C1CC(c2ccc(C(=O)O)cc2)c2ncn(-c3ccccc3F)c2N1 (configuration not stated),10.34
16,Cc1cc(CNC(=O)NC(C)c2ccncc2)no1 (configuration not stated),-0.1893
17,Cc1cnc(C(=O)N2CCC3(CC2)CC(c2ccccc2)C(=O)N3)cn1 (configuration not stated),-6.858
18,CN(C)CCN1CCOCC2(CCN(Cc3ccc[nH]3)CC2)C1.O=C(O)C(F)(F)F.O=C(O)C(F)(F)F.O=C(O)C(F)(F)F,-10.04
19,c1cc2c(cc1CN1CCC(Cc3noc(C4CC4)n3)CC1)OCCO2,75.34
20,FC(F)(F)C1CCCn2c(CNCc3cccs3)nnc21 (configuration not stated),-7.2
21,O=C(C1CC1)N1CC[C@H]2C(=O)N(c3ccsc3)CCO[C@H]2C1,9.146
22,COc1ccc(C)cc1CN(Cc1nc(C)c(C)o1)C1CCN(C)C1 (configuration not stated),-12.97
23,CC(C)(NC(=O)c1cnc(C(C)(C)C)s1)C(N)=O,-3.596
24,CN(C)CCn1c(=O)n(C)c(=O)c2ccccc21.Cl,110
25,CNC(=O)NC(=O)C(C)Nc1ccccc1OCCOC (configuration not stated),-4.777
26,CC[C@@H](CO)NC(=O)c1cccc(CCC(C)(C)O)c1,0.6007

row,Compound,Percent Effect [%]
1,Cc1cc(NC(=O)Cc2ccccc2O)cnc1N1CCCCC1,13.35
2,O=C(Cn1cc(C2CC2)nn1)NC(c1ccc(Cl)cc1)C1CC1 (configuration not stated),-3.06
3,OC1(CNc2ccc(Br)cn2)CCOCC1,9.923
4,COc1ccc(Cc2noc(-c3ccc(NC(C)CO)nc3)n2)cc1 (configuration not stated),5.885
5,CN(C)CC(=O)N1CCc2ncnc(-c3ccsc3)c2CC1,-2.469
6,O=C(c1ncccn1)N1C[C@@H]2COC[C@]2(c2nnc(C3CC3)o2)C1,-0.5118
7,Cc1cccc(-n2cnc(Cl)c2C(=O)O)c1,93.89
8,COc1cccc(S(=O)(=O)NC(=O)CCC2CCCC2)c1,93.05
9,CCn1nc(C)cc1S(=O)(=O)N1CCC2(CC(=O)NC2=O)C1 (configuration not stated),-2.488
10,CC(=O)N1CCCN(S(=O)(=O)c2cc3ccccc3o2)CC1,-15.12
11,Nc1nc2c(c(N3CCC(CN4CCCC4=O)CC3)n1)CCNCC2,-8.42
12,CCc1nc(C)c(C(=O)N2CCNCC2C(=O)NCc2ccncc2)o1 (configuration not stated),-5.393
13,Cn1c2ccccc2c2ncn(CCCN3CCOCC3)c(=O)c21,106.3
14,Cc1ccc(CN2C[C@H]3CC[C@@H]2CN(Cc2[nH]cnc2C)C3)o1,6.692
15,CN1CCC(c2cc(CCO)ncn2)C1 (configuration not stated),105.5
16,COCc1ccc(CNC(=O)CN2CCc3ccccc32)cc1,-11.7
17,CCc1cc(NCCCC2CCOC2)n2nccc2n1 (configuration not stated),-1.009
18,Cc1ccc(C(=O)N2C[C@H]3CCC[C@@]3(COCc3cccnc3)C2)s1,-11.48
19,FC(F)(F)c1ccc2nc([C@H]3CCN(C4CCOCC4)C3)[nH]c2c1,-2.136
20,Cc1cnn(CC2CCCCN2C(=O)c2ccc(CN(C)C)cc2)c1 (configuration not stated),17.54
21,Cn1ncc2c(=O)[nH]c(CN3CCCC3CC3CCCCC3)nc21 (configuration not stated),-0.1708
22,Cc1nc(CN2CCC3(CCCN(Cc4ccoc4)C3)C2=O)cs1.O=C(O)C(F)(F)F.O=C(O)C(F)(F)F (configuration not stated),117.4
23,CCCOC1CCCN(C(=O)Cn2cccc(C(F)(F)F)c2=O)C1 (configuration not stated),-4.197
24,O=C(O)C(F)(F)F.O=C(O)C(F)(F)F.c1cnc(N2CC[C@@H](N3CCOCC3)[C@@H]2Cc2ccncc2)nc1,-7.245
